Source: the supplement of paper PMC10127200
Counter-ions that a name gives are not always drawn.

Columns and labels:
Test in all cases: Euclidean distance of Cell Painting phenotypic profile (signed KS, 77 features) to DMSO centroid (dimensionless distance); 5 or 10 uM (library dependent); higher = stronger phenotypic change vs DMSO (phenoactivity)
Settings in all cases: 48 h
786-O = test system: 786-O
Procedure, shortened: (§1)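 Library compounds were applied at 10 or 5 uM, depending on the library, with 0.1% DMSO final, for 48 h to five cancer lines and a healthy fibroblast line. After staining, cells were imaged confocally at 20X across 9 fields per well, and Harmony extracted 77 features, each scored as a signed Kolmogorov-Smirnov statistic against vehicle wells on the same plate. Phenoactivity is the Euclidean distance between each profile and the median vehicle profile, with profiles first plate-position corrected, correlation-weighted and averaged over replicates at the top dose.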

A549 = test system: A549
Procedure, shortened: as §1

DU145 = test system: DU145
Procedure, shortened: as §1

FB = test system: FB
Procedure, shortened: as §1

HEPG2 = test system: HEPG2
Procedure, shortened: as §1

OVCAR4 = test system: OVCAR4
Procedure, shortened: as §1

| SMILES | Euclidean distance (786-O) | Euclidean distance (A549) | Euclidean distance (DU145) | Euclidean distance (FB) | Euclidean distance (HEPG2) | Euclidean distance (OVCAR4) |
| --- | --- | --- | --- | --- | --- | --- |
| CN(C)CCCOc1nn(Cc2ccccc2)c2ccccc12 [Benzydamine HCl] | 1.26 | 0.962 | 1.75 | 1.24 | 0.87 | 1.33 |
| Cc1nccn1CC1CCc2c(c3ccccc3n2C)C1=O (centres undefined) [Ondansetron HCl] | 1.31 | 1.62 | 1.01 | 1.16 | 0.865 | 0.943 |
| CC1=C(CC(=O)O)c2cc(F)ccc2/C1=C\c1ccc([S+](C)[O-])cc1 (centres undefined) [Sulindac] | 0.824 | 0.664 | 0.975 | 0.812 | 1.5 | 1.26 |
| COc1cc2c(Oc3ccc(NC(=O)C4(C(=O)Nc5ccc(F)cc5)CC4)cc3F)ccnc2cc1OCCCN1CCOCC1 | 1.39 | 2.06 | 1.35 | 1.52 | 0.94 | 3.97 |
| COc1ccc2ccc(=O)oc2c1CC=C(C)C [Osthole] | 1.34 | 0.749 | 0.86 | 1.14 | 0.394 | 0.956 |
| Cn1c(=O)c2[nH]c(Br)nc2n(C)c1=O [Pamabrom] | 0.794 | 0.799 | 1.56 | 1.18 | 0.337 | 0.81 |
| O=C(O)c1ccc(CN2CCC(CN[C@@H]3C[C@H]3c3ccccc3)CC2)cc1 | 1.04 | 1.01 | 0.946 | 1.08 | 1.11 | 1.06 |
| Clc1cccc(Cl)c1NC1=NCCN1 [Clonidine HCl] | 1.05 | 1.46 | 1.32 | 1.16 | 0.83 | 1.24 |
| O=c1[nH]c(=O)n([C@H]2C[C@H](O)[C@@H](CO)O2)cc1I [Idoxuridine] | 2.71 | 1.26 | 2.3 | 1.41 | 1.5 | 1.42 |
| COc1cc(/C=C/C(=O)N2CCN(CC(=O)N3CCCC3)CC2)cc(OC)c1OC [Cinepazide maleate] | 1.21 | 0.96 | 1.04 | 1.16 | 0.337 | 1.41 |
| C=CC(=O)Nc1cccc(Nc2nc(Nc3ccc(OCCOC)cc3)ncc2F)c1 [Spebrutinib (CC-292. AVL-292)] | 2.73 | 3.75 | 3.51 | 3.98 | 3.25 | 2.96 |
| CC(C)NCC(O)c1ccc(O)c(O)c1 (centres undefined) [Isoprenaline HCl] | 1.55 | 1.42 | 1.07 | 1.04 | 0.596 | 1.2 |
| COc1c(C)c(C(=O)c2ccc(N)c(C(=O)O)c2)n2ccccc12 | 0.838 | 1.03 | 0.919 | 1.47 | 0.969 | 1.32 |
| CCOc1ccc(NC(C)=O)cc1 [Phenacetin] | 1.38 | 0.916 | 1.56 | 0.94 | 0.469 | 1.83 |
| Cc1[nH]c(=O)c(C#N)cc1-c1ccc2nccn2c1 [Olprinone] | 1.08 | 1.07 | 0.61 | 1.08 | 0.547 | 1.11 |
| CCCC(CCC)C(=O)O [Divalproex Sodium] | 1.31 | 0.566 | 0.425 | 0.846 | 0.404 | 0.812 |
| CCOC(=O)c1ccc(O)cc1 [Ethylparaben] | 0.729 | 0.362 | 0.901 | 0.865 | 0.385 | 1.31 |
| COc1cc(NC(=O)c2ccccn2)ccc1Cl | 1.08 | 0.966 | 0.845 | 1.02 | 0.638 | 1.19 |
| CC(=O)OCC(COC(C)=O)OC(C)=O [Triacetin] | 1.28 | 0.762 | 1.03 | 1.11 | 1.02 | 0.787 |
| C/C=C\c1ccc(O)c(OC)c1 [Isoeugenol] | 0.776 | 0.444 | 1.07 | 0.672 | 0.417 | 0.903 |
| CO/N=C(\C(=O)N[C@@H]1C(=O)N2C(C(=O)O)=CCS[C@H]12)c1csc(N)n1 [Ceftizoxime sodium] | 0.557 | 0.807 | 1.33 | 1.07 | 0.578 | 0.958 |
| O=C(NCCCNc1nc(Nc2cccc(NC(=O)N3CCCC3)c2)ncc1I)c1cccs1 | 2.35 | 4.29 | 3.26 | 3.8 | 2.12 | 4.44 |
| C[C@@H](O)[C@H]1C(=O)N2C(C(=O)O)=C(S[C@@H]3CN[C@H](CNS(N)(=O)=O)C3)[C@H](C)[C@H]12 [Doripenem] | 0.636 | 0.801 | 0.812 | 1.15 | 0.434 | 1.45 |
| NC(=O)c1cnccn1 [Pyrazinamide] | 1.07 | 1.35 | 0.786 | 1.14 | 1.95 | 1.13 |
